# Key:
# [1] = biological target: Protein kinase C gamma type (Homo sapiens) (UniProt P05129); conditions: at 1 µM;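 note: each value is an averaged percent inhibition of the enzyme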
# [2] = biological target: T1, Protein kinase C iota type (Homo sapiens) (UniProt P41743); conditions: at 0.1 µM
# T1 sequence (whole entry): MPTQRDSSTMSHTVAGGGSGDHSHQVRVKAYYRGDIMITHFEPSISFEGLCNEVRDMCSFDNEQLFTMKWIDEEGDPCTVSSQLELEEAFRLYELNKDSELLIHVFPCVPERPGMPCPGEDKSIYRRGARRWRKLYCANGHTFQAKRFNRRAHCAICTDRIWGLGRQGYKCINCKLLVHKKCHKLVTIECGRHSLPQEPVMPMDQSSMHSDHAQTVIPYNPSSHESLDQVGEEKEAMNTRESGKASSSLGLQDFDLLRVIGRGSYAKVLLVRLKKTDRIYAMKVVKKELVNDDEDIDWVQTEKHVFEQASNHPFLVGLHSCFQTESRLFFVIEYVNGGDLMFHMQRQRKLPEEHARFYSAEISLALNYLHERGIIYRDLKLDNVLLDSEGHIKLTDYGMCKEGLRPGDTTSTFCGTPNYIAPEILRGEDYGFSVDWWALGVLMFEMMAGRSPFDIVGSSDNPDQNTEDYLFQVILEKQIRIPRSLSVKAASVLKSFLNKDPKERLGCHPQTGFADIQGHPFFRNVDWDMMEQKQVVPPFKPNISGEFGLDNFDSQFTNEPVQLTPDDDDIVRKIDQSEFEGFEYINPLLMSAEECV
# [3] = biological target: T1, Protein kinase C iota type (Homo sapiens); conditions: at 1 µM
# [4] = biological target: Protein kinase C theta type (Homo sapiens) (UniProt Q04759); conditions: at 0.1 µM
# Sequence of Protein kinase C theta type (Homo sapiens) (Q04759 whole entry, looked up): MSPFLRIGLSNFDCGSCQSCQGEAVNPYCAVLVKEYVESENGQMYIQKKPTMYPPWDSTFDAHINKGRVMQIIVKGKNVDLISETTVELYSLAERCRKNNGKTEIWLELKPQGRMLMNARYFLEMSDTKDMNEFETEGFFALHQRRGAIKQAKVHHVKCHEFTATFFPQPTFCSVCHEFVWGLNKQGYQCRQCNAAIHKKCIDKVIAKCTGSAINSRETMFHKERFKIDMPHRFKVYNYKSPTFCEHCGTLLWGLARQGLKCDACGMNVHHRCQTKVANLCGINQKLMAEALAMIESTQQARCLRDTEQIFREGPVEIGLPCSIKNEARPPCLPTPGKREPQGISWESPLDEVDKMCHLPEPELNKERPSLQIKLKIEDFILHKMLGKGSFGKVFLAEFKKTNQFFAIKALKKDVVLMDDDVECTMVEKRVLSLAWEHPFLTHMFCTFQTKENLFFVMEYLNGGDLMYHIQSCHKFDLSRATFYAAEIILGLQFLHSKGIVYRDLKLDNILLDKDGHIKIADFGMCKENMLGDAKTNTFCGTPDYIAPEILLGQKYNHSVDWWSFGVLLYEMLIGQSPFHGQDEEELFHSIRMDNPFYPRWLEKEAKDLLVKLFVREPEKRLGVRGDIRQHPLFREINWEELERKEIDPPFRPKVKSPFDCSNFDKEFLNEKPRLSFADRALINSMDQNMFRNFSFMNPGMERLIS
# [5] = biological target: Protein kinase C theta type (Homo sapiens) (UniProt Q04759); conditions: at 1 µM
# [6] = biological target: Protein kinase C beta type (Homo sapiens) (UniProt P05771); conditions: at 0.1 µM
# Sequence of Protein kinase C beta type (Homo sapiens) (P05771 2-671 limits assumed): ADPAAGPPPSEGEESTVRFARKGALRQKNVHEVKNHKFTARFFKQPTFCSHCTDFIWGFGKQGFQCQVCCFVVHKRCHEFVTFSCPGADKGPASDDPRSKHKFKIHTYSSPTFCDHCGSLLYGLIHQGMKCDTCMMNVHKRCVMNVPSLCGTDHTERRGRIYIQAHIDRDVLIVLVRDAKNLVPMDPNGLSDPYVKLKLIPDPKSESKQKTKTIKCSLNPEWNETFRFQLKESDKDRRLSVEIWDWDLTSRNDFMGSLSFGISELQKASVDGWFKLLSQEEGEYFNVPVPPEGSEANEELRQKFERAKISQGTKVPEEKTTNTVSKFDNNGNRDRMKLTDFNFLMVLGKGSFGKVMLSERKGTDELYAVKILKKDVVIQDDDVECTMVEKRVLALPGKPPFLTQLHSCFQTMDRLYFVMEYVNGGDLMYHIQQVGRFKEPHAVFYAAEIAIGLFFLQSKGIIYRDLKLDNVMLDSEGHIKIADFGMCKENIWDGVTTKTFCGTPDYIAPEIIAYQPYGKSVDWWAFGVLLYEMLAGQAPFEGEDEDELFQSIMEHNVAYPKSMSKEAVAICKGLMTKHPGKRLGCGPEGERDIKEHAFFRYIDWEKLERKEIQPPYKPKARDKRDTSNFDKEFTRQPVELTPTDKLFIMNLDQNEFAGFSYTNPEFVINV
# [7] = biological target: Protein kinase C beta type (Homo sapiens) (UniProt P05771); conditions: at 1 µM
# [8] = biological target: T2, Serine/threonine-protein kinase D1 (Homo sapiens) (UniProt Q15139); conditions: at 0.1 µM
# T2 sequence (whole entry): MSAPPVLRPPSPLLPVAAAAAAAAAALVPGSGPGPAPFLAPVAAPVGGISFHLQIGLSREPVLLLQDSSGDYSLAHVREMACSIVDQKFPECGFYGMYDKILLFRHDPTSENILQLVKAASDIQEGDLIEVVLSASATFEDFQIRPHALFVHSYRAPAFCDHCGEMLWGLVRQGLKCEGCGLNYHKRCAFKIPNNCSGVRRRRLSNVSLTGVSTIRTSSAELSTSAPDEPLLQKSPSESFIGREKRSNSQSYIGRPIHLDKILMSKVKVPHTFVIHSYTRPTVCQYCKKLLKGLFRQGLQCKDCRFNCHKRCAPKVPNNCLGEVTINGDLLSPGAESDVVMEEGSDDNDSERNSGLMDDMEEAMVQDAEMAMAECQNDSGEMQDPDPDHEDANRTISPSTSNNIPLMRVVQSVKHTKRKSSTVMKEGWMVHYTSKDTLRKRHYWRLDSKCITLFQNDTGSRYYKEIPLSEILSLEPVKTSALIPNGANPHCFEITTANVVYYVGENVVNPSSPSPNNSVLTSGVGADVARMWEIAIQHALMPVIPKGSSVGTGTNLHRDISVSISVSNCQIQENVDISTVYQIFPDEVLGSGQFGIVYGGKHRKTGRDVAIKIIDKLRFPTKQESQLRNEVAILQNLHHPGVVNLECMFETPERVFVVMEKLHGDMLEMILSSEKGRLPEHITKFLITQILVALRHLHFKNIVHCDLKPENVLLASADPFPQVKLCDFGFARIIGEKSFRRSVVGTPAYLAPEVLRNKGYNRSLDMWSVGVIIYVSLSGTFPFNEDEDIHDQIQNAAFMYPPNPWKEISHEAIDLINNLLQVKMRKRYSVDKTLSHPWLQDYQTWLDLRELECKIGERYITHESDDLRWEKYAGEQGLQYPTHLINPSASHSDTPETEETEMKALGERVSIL
# [9] = biological target: T2, Serine/threonine-protein kinase D1 (Homo sapiens); conditions: at 1 µM
# [10] = biological target: T3, Serine/threonine-protein kinase D2 (Homo sapiens) (UniProt Q9BZL6); conditions: at 0.1 µM
# T3 sequence (whole entry): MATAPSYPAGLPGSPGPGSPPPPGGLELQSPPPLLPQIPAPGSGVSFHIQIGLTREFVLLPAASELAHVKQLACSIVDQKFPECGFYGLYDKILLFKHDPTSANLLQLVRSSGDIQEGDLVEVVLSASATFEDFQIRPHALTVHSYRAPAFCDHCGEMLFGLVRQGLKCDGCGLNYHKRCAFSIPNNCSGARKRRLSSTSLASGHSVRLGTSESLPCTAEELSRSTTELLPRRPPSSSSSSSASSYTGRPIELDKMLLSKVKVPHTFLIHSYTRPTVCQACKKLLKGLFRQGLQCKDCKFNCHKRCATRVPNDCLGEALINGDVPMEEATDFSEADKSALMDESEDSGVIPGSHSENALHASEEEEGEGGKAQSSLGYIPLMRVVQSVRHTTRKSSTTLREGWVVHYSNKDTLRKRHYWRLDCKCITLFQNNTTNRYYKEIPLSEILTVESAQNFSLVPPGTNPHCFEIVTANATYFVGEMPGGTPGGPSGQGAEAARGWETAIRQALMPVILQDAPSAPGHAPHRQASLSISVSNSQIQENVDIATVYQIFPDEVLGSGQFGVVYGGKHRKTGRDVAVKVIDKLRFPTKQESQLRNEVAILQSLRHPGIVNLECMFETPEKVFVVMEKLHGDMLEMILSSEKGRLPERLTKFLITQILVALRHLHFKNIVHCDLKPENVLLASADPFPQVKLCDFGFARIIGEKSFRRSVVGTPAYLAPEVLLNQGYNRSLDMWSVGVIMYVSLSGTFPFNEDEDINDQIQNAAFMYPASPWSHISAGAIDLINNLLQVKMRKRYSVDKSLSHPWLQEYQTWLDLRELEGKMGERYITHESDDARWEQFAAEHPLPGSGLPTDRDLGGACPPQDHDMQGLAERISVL
# [11] = biological target: T3, Serine/threonine-protein kinase D2 (Homo sapiens); conditions: at 1 µM
# [12] = biological target: T4, Serine/threonine-protein kinase D3 (Homo sapiens) (UniProt O94806); conditions: at 0.1 µM
# T4 sequence (whole entry): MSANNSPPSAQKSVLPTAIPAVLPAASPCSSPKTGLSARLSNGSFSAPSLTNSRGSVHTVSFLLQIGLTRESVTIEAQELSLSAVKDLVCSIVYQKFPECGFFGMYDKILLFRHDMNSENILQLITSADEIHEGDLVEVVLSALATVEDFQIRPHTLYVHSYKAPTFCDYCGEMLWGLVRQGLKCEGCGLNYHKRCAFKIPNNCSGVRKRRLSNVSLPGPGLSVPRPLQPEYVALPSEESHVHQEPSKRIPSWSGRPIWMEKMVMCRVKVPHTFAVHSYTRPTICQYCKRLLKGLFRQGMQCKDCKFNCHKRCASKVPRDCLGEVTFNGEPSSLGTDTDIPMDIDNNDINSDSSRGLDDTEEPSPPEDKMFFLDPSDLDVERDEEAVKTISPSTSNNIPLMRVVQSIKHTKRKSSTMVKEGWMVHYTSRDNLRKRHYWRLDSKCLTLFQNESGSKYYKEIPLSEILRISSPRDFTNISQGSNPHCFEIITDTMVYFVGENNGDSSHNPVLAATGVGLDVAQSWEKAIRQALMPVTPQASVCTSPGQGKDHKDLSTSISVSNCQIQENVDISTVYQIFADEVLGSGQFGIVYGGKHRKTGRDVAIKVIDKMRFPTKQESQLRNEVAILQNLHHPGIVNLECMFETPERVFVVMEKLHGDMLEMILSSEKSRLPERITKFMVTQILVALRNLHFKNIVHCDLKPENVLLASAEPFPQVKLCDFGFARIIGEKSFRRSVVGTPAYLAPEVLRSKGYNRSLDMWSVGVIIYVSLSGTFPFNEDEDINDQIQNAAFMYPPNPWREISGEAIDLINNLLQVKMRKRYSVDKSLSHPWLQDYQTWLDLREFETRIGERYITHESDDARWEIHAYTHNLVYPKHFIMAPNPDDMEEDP
# [13] = biological target: T4, Serine/threonine-protein kinase D3 (Homo sapiens); conditions: at 1 µM
# [14] = biological target: T5, cGMP-dependent protein kinase 1 (Homo sapiens) (UniProt Q13976); conditions: at 0.1 µM
# T5 sequence (whole entry): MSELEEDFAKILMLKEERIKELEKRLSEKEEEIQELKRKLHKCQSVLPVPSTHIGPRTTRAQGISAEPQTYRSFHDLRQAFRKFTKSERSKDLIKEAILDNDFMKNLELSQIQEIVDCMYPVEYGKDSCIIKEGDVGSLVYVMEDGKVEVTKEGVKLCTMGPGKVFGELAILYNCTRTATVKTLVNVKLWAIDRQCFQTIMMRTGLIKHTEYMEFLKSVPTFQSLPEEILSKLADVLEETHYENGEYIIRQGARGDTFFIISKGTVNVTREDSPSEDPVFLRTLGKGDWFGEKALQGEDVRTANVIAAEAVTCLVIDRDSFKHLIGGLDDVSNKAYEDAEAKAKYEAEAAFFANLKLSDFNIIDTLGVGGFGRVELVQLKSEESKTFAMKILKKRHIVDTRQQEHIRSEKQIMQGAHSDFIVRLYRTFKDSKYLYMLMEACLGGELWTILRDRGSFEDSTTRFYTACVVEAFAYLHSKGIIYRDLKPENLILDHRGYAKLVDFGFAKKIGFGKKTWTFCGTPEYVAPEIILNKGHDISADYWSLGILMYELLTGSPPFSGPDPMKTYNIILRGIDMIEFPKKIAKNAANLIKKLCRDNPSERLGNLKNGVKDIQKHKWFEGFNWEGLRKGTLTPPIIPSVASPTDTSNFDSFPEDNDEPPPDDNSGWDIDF
# [15] = biological target: T5, cGMP-dependent protein kinase 1 (Homo sapiens); conditions: at 1 µM
# [16] = biological target: T6, cGMP-dependent protein kinase 2 (Homo sapiens) (UniProt Q13237); conditions: at 0.1 µM
# T6 sequence (whole entry): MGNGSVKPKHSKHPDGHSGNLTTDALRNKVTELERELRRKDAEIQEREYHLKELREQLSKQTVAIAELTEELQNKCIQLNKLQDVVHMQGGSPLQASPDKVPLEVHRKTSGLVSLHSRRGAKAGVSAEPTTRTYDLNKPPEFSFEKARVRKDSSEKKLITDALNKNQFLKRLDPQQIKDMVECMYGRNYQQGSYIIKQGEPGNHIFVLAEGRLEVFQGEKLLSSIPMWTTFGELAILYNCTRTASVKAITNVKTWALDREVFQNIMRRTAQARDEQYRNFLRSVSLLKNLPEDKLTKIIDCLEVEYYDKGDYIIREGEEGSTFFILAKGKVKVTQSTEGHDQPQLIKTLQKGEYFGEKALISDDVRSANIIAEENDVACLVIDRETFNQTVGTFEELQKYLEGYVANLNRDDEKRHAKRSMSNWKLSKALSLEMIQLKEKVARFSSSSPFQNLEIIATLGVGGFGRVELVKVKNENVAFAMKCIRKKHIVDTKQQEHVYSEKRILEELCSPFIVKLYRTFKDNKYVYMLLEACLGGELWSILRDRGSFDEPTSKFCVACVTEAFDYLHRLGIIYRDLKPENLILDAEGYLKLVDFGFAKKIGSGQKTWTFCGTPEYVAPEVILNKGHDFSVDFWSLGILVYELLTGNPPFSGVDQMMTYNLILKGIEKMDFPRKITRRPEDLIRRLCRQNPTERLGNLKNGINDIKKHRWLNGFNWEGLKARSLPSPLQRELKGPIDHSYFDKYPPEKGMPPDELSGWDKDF
# [17] = biological target: T6, cGMP-dependent protein kinase 2 (Homo sapiens); conditions: at 1 µM
# [18] = biological target: T7, cAMP-dependent protein kinase catalytic subunit PRKX (Homo sapiens) (UniProt P51817); conditions: at 0.1 µM
# T7 sequence (whole entry): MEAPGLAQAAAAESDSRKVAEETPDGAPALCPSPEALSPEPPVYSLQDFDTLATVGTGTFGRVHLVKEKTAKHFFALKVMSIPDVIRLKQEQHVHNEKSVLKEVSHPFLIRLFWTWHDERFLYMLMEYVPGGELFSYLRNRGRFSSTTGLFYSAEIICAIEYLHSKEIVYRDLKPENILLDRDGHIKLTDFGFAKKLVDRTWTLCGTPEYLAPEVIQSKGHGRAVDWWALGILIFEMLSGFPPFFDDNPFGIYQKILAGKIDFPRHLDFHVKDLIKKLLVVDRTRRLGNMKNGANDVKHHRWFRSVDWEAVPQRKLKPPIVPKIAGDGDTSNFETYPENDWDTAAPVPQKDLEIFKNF
# [19] = biological target: T7, cAMP-dependent protein kinase catalytic subunit PRKX (Homo sapiens); conditions: at 1 µM
# [20] = biological target: Rho-associated protein kinase 1 (Homo sapiens) (UniProt Q13464); conditions: at 0.1 µM;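 note: values are mean percent inhibition of ROCK1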
# Sequence of Rho-associated protein kinase 1 (Homo sapiens) (Q13464 2-1354 limits assumed): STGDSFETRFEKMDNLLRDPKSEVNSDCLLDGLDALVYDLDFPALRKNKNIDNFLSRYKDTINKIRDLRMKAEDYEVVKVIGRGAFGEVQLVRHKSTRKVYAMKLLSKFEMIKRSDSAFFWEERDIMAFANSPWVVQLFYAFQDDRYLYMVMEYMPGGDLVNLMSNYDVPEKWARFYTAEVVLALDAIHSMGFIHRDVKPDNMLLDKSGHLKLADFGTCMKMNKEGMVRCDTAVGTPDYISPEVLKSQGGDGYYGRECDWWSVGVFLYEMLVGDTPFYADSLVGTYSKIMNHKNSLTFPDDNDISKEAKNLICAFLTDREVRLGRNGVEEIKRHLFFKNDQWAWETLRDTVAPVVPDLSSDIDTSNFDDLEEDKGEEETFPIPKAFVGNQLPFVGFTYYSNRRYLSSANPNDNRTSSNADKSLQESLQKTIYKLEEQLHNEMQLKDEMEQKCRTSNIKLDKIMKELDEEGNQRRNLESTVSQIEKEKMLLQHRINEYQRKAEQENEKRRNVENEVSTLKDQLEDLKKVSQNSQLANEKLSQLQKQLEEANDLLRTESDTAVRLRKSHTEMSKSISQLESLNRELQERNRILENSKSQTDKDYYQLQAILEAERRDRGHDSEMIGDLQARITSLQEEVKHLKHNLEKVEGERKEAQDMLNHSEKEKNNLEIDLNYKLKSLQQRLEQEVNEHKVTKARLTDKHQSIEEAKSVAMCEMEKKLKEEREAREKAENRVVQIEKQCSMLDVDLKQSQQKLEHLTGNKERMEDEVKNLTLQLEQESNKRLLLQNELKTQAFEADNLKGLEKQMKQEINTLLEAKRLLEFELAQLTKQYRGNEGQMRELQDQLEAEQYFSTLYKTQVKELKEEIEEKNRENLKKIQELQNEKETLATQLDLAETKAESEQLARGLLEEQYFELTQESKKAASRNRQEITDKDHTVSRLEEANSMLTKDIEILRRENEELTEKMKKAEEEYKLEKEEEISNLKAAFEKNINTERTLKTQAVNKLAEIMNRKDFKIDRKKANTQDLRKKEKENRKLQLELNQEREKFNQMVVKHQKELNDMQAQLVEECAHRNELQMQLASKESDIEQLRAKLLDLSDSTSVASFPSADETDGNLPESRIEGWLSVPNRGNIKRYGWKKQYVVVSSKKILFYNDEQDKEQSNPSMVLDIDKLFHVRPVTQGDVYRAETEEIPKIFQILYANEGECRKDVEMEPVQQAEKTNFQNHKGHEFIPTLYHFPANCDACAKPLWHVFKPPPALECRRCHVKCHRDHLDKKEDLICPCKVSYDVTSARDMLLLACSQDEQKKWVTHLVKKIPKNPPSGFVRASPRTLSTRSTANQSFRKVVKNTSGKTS
Compound,inhibition [1] [%],inhibition [2] [%],inhibition [3] [%],inhibition [4] [%],inhibition [5] [%],inhibition [6] [%],inhibition [7] [%],inhibition [8] [%],inhibition [9] [%],inhibition [10] [%],inhibition [11] [%],inhibition [12] [%],inhibition [13] [%],inhibition [14] [%],inhibition [15] [%],inhibition [16] [%],inhibition [17] [%],inhibition [18] [%],inhibition [19] [%],inhibition [20] [%]
CN(C)c1ccc2c(c1)/C(=C/Nc1ccc(S(N)(=O)=O)cc1)C(=O)N2,2.72,2.24,1.5,1.16,0.84,1.61,1.98,2.16,7.78,1.23,5.28,3.16,4.44,2.39,1.76,1.53,8.65,0.94,2.58,0.76
COc1ccc(C2=C(N3CCc4ccccc43)C(=O)NC2=O)cc1,3.73,2.04,2.17,2.55,5.71,1.22,3.96,4.69,9.24,5.06,7.9,4.84,8.41,1.67,6.23,1.42,4.94,2.47,2.49,0.56
CNC(=O)c1cncc(/C=C/c2c(C)cccc2C)c1,0.78,-1.41,-1.56,-0.68,0.76,-0.12,1.01,-2.84,-2.47,-2.56,-2.22,-2.33,-3.04,-0.33,4.28,0.8,1.58,0.26,0.53,-0.35
